MBNL1-CUG inh: inhibitors of human MBNL1 binding to CUG repeat RNA. TR-FRET MBNL1-His/biotin-(CUG)12 binding, 665/545 ratio. Potency, µM (doses to about 57.5 µM), for the others: at the highest dose activity change, negative = inhibition, most hits filed as inhibitors. 280,000 compounds, 0.036% hits. AID 2675; active means well fitted inhibition curve with a large enough effect in the signal ratio, with a control signal flat, not every such curve was filed as active; inconclusive means small, poorly fitted or top-dose-only effect, or effect the other way, or a change in a side signal; inactive means no such curve, though single readings can be large or run the other way; the % refers to the signal ratio; further: potency means the concentration at half of the fitted maximal effect; on the % scale 0 is the no-effect control and ±100 the full control effect
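His-tagged MBNL1 binding to biotinylated (CUG)12 RNA was measured by TR-FRET using terbium anti-His antibody (0.055 ng/ul final) and streptavidin-XL665 (5 nM final). Compounds were titrated 92 nM to 58 uM; 60 min at room temperature.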
KCNH2 3.1 block: KCNH2 3.1 (human) potassium channel inhibition; U2OS KCNH2 3.1, thallium flux FluxOr; stronger effect = lower value; activity change, % (tested at about 1.8 µM); 340,000 compounds, 0.95% hits; AID 720553;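 active means maximum activity change below -70%; inconclusive means maximum activity change from -70% to -50%; inactive means maximum activity change above -50%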;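 further: thallium influx rate constant from kinetic fluorescence after stimulation buffer; on the % scale 0 is the no-effect control and ±100 the full control effect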
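Steps: virus added to U2OS suspension (4 h, RT, dark); medium with 10% FBS added, cells plated, 37 C overnight; FluxOr/Red40 loading buffer 45 min RT; stimulation buffer, 2 min kinetic read; rate constant normalized.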
VDR inhibitor: vitamin D3 receptor (human) inhibition. Potency, µM, for the others: max response, negative = inhibition, hits mostly inhibitors. AID 504847. 400,000 compounds, 0.93% hits. VDR-SRC2-3 peptide fluorescence polarization, 2 h; further: potency means the concentration at half of the fitted maximal effect; on the % scale 0 is the no-effect control and ±100 the full control effect
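Signal is fluorescence polarization, reporting how far test compounds block the interaction of VDR with the SRC2-3 coregulator peptide after a 2 h room-temperature incubation.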
PLK1 PBD block: inhibitors of human PLK1 polo-box domain binding; P53350; Plk1 PBD binding of FITC phosphopeptide, fluorescence polarization; Potency, µM, for the others: max response, negative = inhibition, hits mostly inhibitors; 360,000 compounds, 2.8% hits; AID 720504; further: potency means the concentration at half of the fitted maximal effect; series mostly up to about 57 µM; on the % scale 0 is the no-effect control and ±100 the full control effect; nearly all actives have a fitted effect of over 65% in size
CBFb RUNX1 block: blocks binding between human CBF-beta and RUNX1; Potency, µM (doses to about 59.8 µM), for the others: at the top dose activity, negative = inhibition, actives largely listed as inhibitors; AID 1477; 230,000 tested, under 10 active; Q01196+Q13951; AlphaScreen CBFb-His/RUNX1-biotin binding, biochemical; further: % of control where 0% means no effect
Target sequence (Q01196 whole entry, looked up): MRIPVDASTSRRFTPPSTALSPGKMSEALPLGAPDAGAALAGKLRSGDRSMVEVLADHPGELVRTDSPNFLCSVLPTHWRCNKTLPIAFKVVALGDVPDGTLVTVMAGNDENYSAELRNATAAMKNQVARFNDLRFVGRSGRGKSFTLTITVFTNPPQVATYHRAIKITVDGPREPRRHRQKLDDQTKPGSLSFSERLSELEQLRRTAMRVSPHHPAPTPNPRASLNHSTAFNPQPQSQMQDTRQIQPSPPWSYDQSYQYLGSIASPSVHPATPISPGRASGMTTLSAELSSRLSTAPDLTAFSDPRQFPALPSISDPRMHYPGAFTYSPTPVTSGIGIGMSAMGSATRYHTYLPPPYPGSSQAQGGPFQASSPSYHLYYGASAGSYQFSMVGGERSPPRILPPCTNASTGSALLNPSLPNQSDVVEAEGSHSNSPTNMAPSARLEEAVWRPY
Target sequence (Q13951 whole entry, looked up): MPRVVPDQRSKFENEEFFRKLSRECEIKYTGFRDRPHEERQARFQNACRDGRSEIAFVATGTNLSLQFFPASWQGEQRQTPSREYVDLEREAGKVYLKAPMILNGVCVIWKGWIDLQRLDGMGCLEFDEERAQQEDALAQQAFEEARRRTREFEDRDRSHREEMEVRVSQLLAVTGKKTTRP
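Inhibition was taken as any reduction in AlphaScreen signal from the CBF-beta–RUNX1 pair (His and biotin tags, 30 nM each), measured after compound (15 min) and bead (90 min) incubations at room temperature.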
hERG WT inh: blocks the wildtype human KCNH2 potassium channel; 340,000 compounds, 0.37% hits; activity change, % at 1.84 µM; U2OS, BacMam KCNH2, thallium flux FluxOr; stronger effect = lower value; Q12809;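 active means maximum activity change below -70%; inconclusive means maximum activity change between -70% and -50%; inactive means maximum activity change above -50%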; further: on the % scale 0 is the no-effect control and ±100 the full control effect
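U2OS cells transduced with wild-type KCNH2 virus are loaded with FluxOr dye for 45 min, and thallium flux is measured in kinetic reads before and after stimulation buffer. Rate constants are normalized to DMSO controls.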
* hit, by the source's call. Sampled rows, rich in hits. Any-hit rate of the full collection: about 3.8%. Unless noted, the call rests on the fitted dose curve; in most records, active means well fitted curve in the direction sought with a large enough effect; inconclusive means small, poorly fitted or top-dose-only effect, or another doubt; inactive means no such curve, though single readings can be large; an effect the other way counts as inactive or inconclusive.

Results for CN1CCN(C(=S)c2ccc(N(C)C)cc2)CC1 ?
MBNL1-CUG inh: -7.6%; KCNH2 3.1 block: 14.5; VDR inhibitor: inconclusive; PLK1 PBD block: 10µM*; CBFb RUNX1 block: 20.3%; hERG WT inh: -6.3

What do the screens show for `COc1ccc(OC)c(CCNC(=O)c2cc3c(=O)oc4ccc(C)cc4c3s2)c1`?
VDR inhibitor: -16.5%

How did CC(C)CCn1c(O)c(N=NC(=O)Cn2ccc(C(F)(F)F)n2)c2ccccc21 do in these assays?
KCNH2 3.1 block: -1.3; VDR inhibitor: 79.4µM*; PLK1 PBD block: 23.8µM*; CBFb RUNX1 block: -3.3%; hERG WT inh: -0.7

How did COc1ccc(-c2cc3ccc(O)c(CN4CCCC4)c3oc2=O)cc1 do in these assays?
VDR inhibitor: 7.1%

What do the screens show for `O=C(O)c1cc(NC(=O)c2cccc(N3C(=O)c4ccccc4C3=O)c2)cc(C(=O)O)c1`?
MBNL1-CUG inh: inconclusive; KCNH2 3.1 block: 0.8; VDR inhibitor: -7.5%; PLK1 PBD block: -12.1%; hERG WT inh: 1.1

Results for O=C(CSc1nnc(CNc2ccc(F)cc2)o1)N1CCCc2ccccc21 ?
MBNL1-CUG inh: 4.8%; KCNH2 3.1 block: 12.0; VDR inhibitor: inconclusive; PLK1 PBD block: 26.7µM*; CBFb RUNX1 block: -1.9%; hERG WT inh: -3.2

Results for COc1ccc(C(=O)Nc2nc3n(n2)C(c2ccc(F)cc2)C=C(c2ccc(Cl)cc2)N3)cc1 (centres undefined) ?
VDR inhibitor: 2.3%

Results for COC(=O)c1ccc(CNC(=O)c2ccc(OCC(=O)N3CCOCC3)c(OC)c2)cc1 ?
KCNH2 3.1 block: -193.2*; VDR inhibitor: 6.4%; PLK1 PBD block: -0.8%; hERG WT inh: -152.5*

Results for c1ccc(COc2ncnc3c2ncn3CCCNCC(c2ccccc2)c2ccccc2)cc1 ?
KCNH2 3.1 block: -72.4*; PLK1 PBD block: -2.7%; hERG WT inh: -18.2

What do the screens show for `CC[C@H](C)[C@H](NC(=O)[C@H](CO)NC(=O)[C@H](CC(C)C)NC(=O)[C@@H]1CCCN1C(=O)[C@@H]1CCCN1C(=O)[C@H](CC(=O)O)NC(=O)[C@@H](N)CC(=O)O)C(=O)N[C@@H](CC(=O)O)C(=O)N[C@@H](CC(C)C)C(=O)N[C@H](C(=O)N[C@@H](Cc1ccccc1)C(=O)N[C@@H](Cc1cnc[nH]1)C(=O)N[C@@H](CC(C)C)C(=O)N[C@@H](CC(C)C)C(=O)N[C@@H](CCCNC(=N)N)C(=O)N[C@H](C(=O)N[C@@H](CC(C)C)C(=O)N[C@@H](CC(C)C)C(=O)N[C@@H](CCC(=O)O)C(=O)N[C@@H](CC(C)C)C(=O)N[C@@H](C)C(=O)N[C@@H](CCCNC(=N)N)C(=O)N[C@H](C(=O)N[C@@H](CCC(N)=O)C(=O)N[C@@H](CO)C(=O)N[C@@H](CCC(N)=O)C(=O)N[C@@H](CCCNC(=N)N)C(=O)N[C@@H](CCC(=O)O)C(=O)N[C@@H](CCCNC(=N)N)C(=O)N[C@@H](C)C(=O)N[C@@H](CCC(=O)O)C(=O)N[C@@H](CCC(N)=O)C(=O)N[C@@H](CC(N)=O)C(=O)N[C@@H](CCCNC(=N)N)C(=O)N[C@H](C(=O)N[C@H](C(=O)N[C@@H](Cc1ccccc1)C(=O)N[C@@H](CC(=O)O)C(=O)N[C@@H](CO)C(=O)N[C@H](C(N)=O)C(C)C)[C@@H](C)CC)[C@@H](C)CC)[C@@H](C)O)[C@@H](C)O)[C@@H](C)O`?
VDR inhibitor: -14.8%; CBFb RUNX1 block: inconclusive

What do the screens show for `Cc1ccc(OCC(=O)Nc2nnc(SCc3cc(=O)n4cccc(C)c4n3)s2)cc1`?
VDR inhibitor: -0.5%

Results for N#CSCC(=O)c1cccc2ccccc12 ?
KCNH2 3.1 block: 2.6; VDR inhibitor: inconclusive; PLK1 PBD block: 10.6µM*; CBFb RUNX1 block: -6.2%; hERG WT inh: -0.8

What do the screens show for `Cc1ccsc1/C=N/N1CCN(Cc2ccccc2)CC1`?
MBNL1-CUG inh: -2.8%; KCNH2 3.1 block: -24.7; VDR inhibitor: 4.5%; PLK1 PBD block: 21.2µM*; CBFb RUNX1 block: -4.6%; hERG WT inh: -0.4

How did COc1ccc(/C=C2/Sc3ccc(C(=O)N4CCOCC4)cc3NC2=O)cc1OC do in these assays?
MBNL1-CUG inh: inconclusive; KCNH2 3.1 block: 15.1; VDR inhibitor: -8.0%; PLK1 PBD block: 26.7µM*; hERG WT inh: 3.1

Results for CCN(Cc1ccc(OC)c(COC)c1)CC1CCCN(CCc2cccc(OC)c2)C1 (centres undefined) ?
MBNL1-CUG inh: -1.7%; KCNH2 3.1 block: -8.9; VDR inhibitor: inconclusive; PLK1 PBD block: -6.4%; hERG WT inh: 41.6

What do the screens show for `O=C1CCC/C(=N/NC(=O)c2ccc(CN3c4cccc5cccc(c45)S3(=O)=O)cc2)C1`?
MBNL1-CUG inh: 17.9%; KCNH2 3.1 block: -23.4; VDR inhibitor: -4.1%; PLK1 PBD block: 1.5%; CBFb RUNX1 block: 7.3%; hERG WT inh: 8.6

Results for O=C(Cn1cc(COc2ccc(Br)cc2[N+](=O)[O-])nn1)c1ccc(O)cc1 ?
KCNH2 3.1 block: -34.3; VDR inhibitor: -29.0%; PLK1 PBD block: 26.7µM*; hERG WT inh: 0.4

How did O=C(Nc1cccc(-c2nc3ccccc3c(=O)o2)c1)c1ccccc1 do in these assays?
MBNL1-CUG inh: -7.2%; KCNH2 3.1 block: -1.6; VDR inhibitor: -2.4%; PLK1 PBD block: 21.2µM*; CBFb RUNX1 block: -7.8%; hERG WT inh: 4.1

Results for COCCC(=O)N1CCC(n2nccc2NC(=O)c2ccccc2C)CC1 ?
MBNL1-CUG inh: 0.0%; KCNH2 3.1 block: 5.4; VDR inhibitor: inconclusive; PLK1 PBD block: 21.2µM*; hERG WT inh: -5.0

What do the screens show for `Cc1ccc(S(=O)(=O)N2CCN(C)CC2)c(C)c1N(C)S(=O)(=O)c1ccc(Cl)cc1`?
MBNL1-CUG inh: -4.3%; KCNH2 3.1 block: -94.3*; VDR inhibitor: 13.6%; PLK1 PBD block: 3.0%; CBFb RUNX1 block: -11.1%; hERG WT inh: -4.4

What do the screens show for `CCc1nnc(NS(=O)(=O)c2ccc(NC(=S)NC(=O)/C=C/c3ccc([N+](=O)[O-])cc3)cc2)s1`?
MBNL1-CUG inh: inconclusive; KCNH2 3.1 block: 12.4; VDR inhibitor: 6.1%; PLK1 PBD block: -11.4%; CBFb RUNX1 block: 7.7%; hERG WT inh: 2.2

How did O=C1CN(S(=O)(=O)c2cccc(Cl)c2Cl)CCN1 do in these assays?
KCNH2 3.1 block: -7.4; VDR inhibitor: -15.7%; PLK1 PBD block: -5.8%; hERG WT inh: -11.7

How did CCOc1cc(C(=O)Nc2cc3c(cc2N2CCOCC2)n(C)c(=O)n3C)cc(OCC)c1OCC do in these assays?
MBNL1-CUG inh: -5.2%; KCNH2 3.1 block: 7.2; VDR inhibitor: -28.8%; PLK1 PBD block: 13.4µM*; hERG WT inh: 3.5

What do the screens show for `CC1(C)Cc2c(sc3c2c(N)nc(=S)n3Cc2ccc(Br)cc2)CO1`?
MBNL1-CUG inh: 14.2%; KCNH2 3.1 block: -103.8*; VDR inhibitor: 8.6%; PLK1 PBD block: 3.8%; CBFb RUNX1 block: -6.9%; hERG WT inh: inconclusive

How did Cc1cc(N2CCC(C(=O)Nc3ccc(F)cc3F)CC2)n2nc(C)c(-c3ccc(Cl)cc3)c2n1 do in these assays?
VDR inhibitor: -14.4%

What do the screens show for `O=C(O)/C(=C\c1ccc2ccccc2c1)c1cccc2ccccc12`?
KCNH2 3.1 block: -5.1; VDR inhibitor: -29.4%; PLK1 PBD block: 21.2µM*; hERG WT inh: -2.0

What do the screens show for `COc1ccc(NC(=O)CN2CCC(C(=O)c3ccc(F)cc3)CC2)c(OC)c1`?
MBNL1-CUG inh: 1.7%; KCNH2 3.1 block: 16.1; VDR inhibitor: -1.0%; PLK1 PBD block: 3.0%; hERG WT inh: 18.7

What do the screens show for `CC(=O)N1CCOc2ccc(S(=O)(=O)Nc3cccc(C)n3)cc21`?
MBNL1-CUG inh: 4.8%; KCNH2 3.1 block: -7.2; VDR inhibitor: -18.7%; PLK1 PBD block: 42.3µM*; hERG WT inh: -9.3

Results for O=C(O)c1ccc(N2C(=O)CC(SC(=NCc3ccc4c(c3)OCO4)Nc3ccc(F)cc3)C2=O)cc1 (centres undefined) ?
MBNL1-CUG inh: -0.6%; KCNH2 3.1 block: 20.0; VDR inhibitor: 9.0%; PLK1 PBD block: inconclusive; CBFb RUNX1 block: -12.4%; hERG WT inh: 8.2

High-throughput results (PubChem BioAssay)
